Measurements as given in PubChem BioAssay (EPA / NIEHS).
Calls of active or inactive are those of the source. The calls were made as follows: active = hit-call score of the fitted dose curve at least 0.9, where 1 is the maximum; inactive = score below 0.9.

molecular target: Hepatocyte nuclear factor 6 (Homo sapiens) (UniProt Q9UBC0); test: ATG_HNF6_CIS: Attagene CIS-FACTORIAL HepG2 Assay for human Hepatocyte Nuclear Factor 6 (HNF6) (AID 2282952); settings: HepG2 Attagene cis-factorial HNF6 reporter transcription; actives raise or lower the signal
Sequence (Q9UBC0 whole entry, looked up): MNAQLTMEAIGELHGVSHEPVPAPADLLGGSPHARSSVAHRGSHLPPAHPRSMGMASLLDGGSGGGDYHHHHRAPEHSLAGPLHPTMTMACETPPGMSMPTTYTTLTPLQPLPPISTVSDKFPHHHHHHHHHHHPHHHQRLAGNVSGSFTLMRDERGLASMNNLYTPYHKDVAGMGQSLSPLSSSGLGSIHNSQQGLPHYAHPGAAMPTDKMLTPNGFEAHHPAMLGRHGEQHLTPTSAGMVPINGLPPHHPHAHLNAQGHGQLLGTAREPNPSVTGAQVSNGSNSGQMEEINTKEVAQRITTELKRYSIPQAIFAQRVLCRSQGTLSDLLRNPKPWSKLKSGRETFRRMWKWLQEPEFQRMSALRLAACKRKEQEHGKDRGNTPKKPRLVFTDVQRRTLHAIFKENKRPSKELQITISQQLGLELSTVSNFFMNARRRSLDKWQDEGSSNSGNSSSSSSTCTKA
Experimental: ATG_CIS is a cell-based, multiplexed-readout assay that uses HepG2, a human liver cell line, with measurements taken at 24 hours after chemical dosing in a 24-well plate.ATG_HNF6_CIS is one of 52 assay component(s) measured or calculated from the ATG_CIS assay. It is designed to make measurements of mRNA induction, a form of inducible reporter, as detected with fluorescence intensity signals by Reverse transcription polymerase chain reaction (RT-PCR) and Capillary electrophoresis technology.Data from the assay component ATG_HNF6_CIS was analyzed into 1 assay endpoint. This assay endpoint, ATG_HNF6_CIS, was analyzed with bidirectional fitting relative to DMSO as the negative control and baseline of activity. Using a type of inducible reporter, measures of mRNA for gain or loss-of-signal activity can be used to understand the reporter gene at the transcription factor-level as they relate to the gene ONECUT1. Furthermore, this assay endpoint can be referred to as a primary readout, because this assay has produced multiple assay endpoints where this one serves a reporter gene function. To generalize the intended target to other relatable targets, this assay endpoint is annotated to the dna binding intended target family, where the subfamily is homeobox protein.
Human liver HepG2 cells are transiently transfected with multiple reporter transcription units (MRTUs) in 6-well plates using FuGene 6 reagent (Roche; 3 ml FuGene/1 mg DNA). The MRTU constructs are regulated by a cis-regulating element (promoter). […] A major difference between the CIS and TRANS system is that in CIS activities of endogenous TFs are measured, whereas the TRANS assay evaluates changes in activities of exogenous, chimeric NR-Gal4 proteins. […] At the end of 24 hour incubation, total RNA was isolated using TriZol reagent (Invitrogen). The isolated RNA is then reverse-transcribed using oligo(dT) primer and Mo-MLV reverse transcriptase (Invitrogen) with DNAse I (Ambion) treatment for 30 min. The one-tenth of the produced cDNA was amplified by PCR using Taq DNA polymerase (Invitrogen) and two reporter sequence-specific primers. The PCR products were fluorescently labeled by primer extension with 6-arboxyfluorescein (6-FAM) 5'-labeled reporter sequence-specific primer (2 min at 95 C, 20 s at 68 C and 10 min at 72 C) and these products were digested with 5U of HpaI (New England Biolabs) for 2h at 37 C. The fragments were purified using Qiaquick PCR columns (Qiagen), analyzed on an ABI 3130xL genetic analyzer (Applied Biosystems) with peak positions identified by using a set of X-rhodamine (ROX)-labeled MapMarker1000 molecular weight standards (BioVentures). The raw capillary electrophoresis data was processed using Attagraph software (Attagene).

SMILES | outcome | AC50
c1ccc(C(O[C@@H]2CCCN(CCc3ccc4c(c3)OCO4)C2)c2ccccc2)cc1 | inactive | –
Cc1nc(-c2ccccn2)ncc1C(=O)Nn1cc(C)c2cc(F)ccc21 | inactive | –
Cc1cccc(O)c1C | inactive | –
c1ccc2c(c1)-c1cccc3c1c-2cc1ccccc13 | inactive | –
C[C@]12C=CC(=O)C=C1CC[C@H]1[C@@H]3C[C@@H](O)[C@](O)(C(=O)CO)[C@@]3(C)C[C@H](O)[C@@]12F | inactive | –
CC(=O)c1ccccc1 | inactive | –
Cc1ccc(S(=O)(=O)NC(=O)NN2CCCCCC2)cc1 | inactive | –
O=C(Cl)C(F)(F)C(F)(F)C(F)(F)C(=O)Cl | inactive | –
FC(F)C(F)(F)COCC1CO1 (stereo not given) | inactive | –
COc1cc2c(c(OC)c1OC)-c1ccc(OC)c(=O)cc1[C@@H](NC(C)=O)CC2 | inactive | –
CCCCCCCCCC | inactive | –
OCc1c[nH]c2ccccc12 | inactive | –
OCCC(F)(F)C(F)(F)C(F)(F)C(F)(F)F | inactive | –
C=CCc1cc(S(=O)(=O)c2ccc(O)c(CC=C)c2)ccc1O | inactive | –
c1ccc2cc3ccccc3cc2c1 | inactive | –
S=P(N1CC1)(N1CC1)N1CC1 | inactive | –
OC(O)(C(F)C(O)(O)C(F)(F)F)C(F)(F)F | inactive | –
Cc1nccn1-c1ccc(Sc2cccc(C3(C(N)=O)CCOCC3)c2)cc1 | – | 7.22 µM (active)
NC(N)=O | inactive | –
O=C(NO)C1(NS(=O)(=O)c2ccc(Oc3ccc(F)cc3)cc2)CCOCC1 | inactive | –

SMILES | outcome | AC50
CNC(C)=O | inactive | –
c1ccc2ncccc2c1 | inactive | –
CC1(C)C(=O)N(Cl)C(=O)N1Cl | inactive | –
Cc1ncc([C@@H](CCCCCCc2ccc3c(n2)NCCC3)CC(=O)O)cn1 | inactive | –
CCCc1ccccc1 | inactive | –
O=C(O)CO | inactive | –
NC(=O)NN=Cc1ccc([N+](=O)[O-])o1 | inactive | –
O=c1[nH]cnc2c1ncn2[C@H]1CC[C@@H](CO)O1 | inactive | –
CCCCOC(=O)c1ccccc1 | inactive | –
CCCCCCCCN(C)C | inactive | –
CCCCN1C(=O)[C@@H]([C@H](O)C2CCCCC2)NC(=O)C12CCN(Cc1ccc(Oc3ccc(C(=O)O)cc3)cc1)CC2 | inactive | –
O=C(O)c1ccc2c(c1)nc(C(=O)NC1CCN(C3CC3)CC1)n2Cc1cc(-c2ccc(Cl)s2)on1 | inactive | –
OC[C@H]1O[C@@](CO)(O[C@H]2O[C@H](CO)[C@@H](O)[C@H](O)[C@H]2O)[C@@H](O)[C@@H]1O | inactive | –
CCOC(N)=O | inactive | –
CCn1nc(C)c2c1C(=O)NCC(c1ccc(O)cc1)=N2 | inactive | –
FC(F)(F)COC(OCC(F)(F)F)OCC(F)(F)F | inactive | –
CCCOc1ccc(S(=O)(=O)N2CCN(CC)CC2)cc1-c1nc2c(CC)n(Cc3ccccn3)nc2c(=O)[nH]1 | inactive | –
COc1cc(C(C)C)c2c(c1)S(=O)(=O)N(COc1cc(=O)n3cccc(OCCN4CCCCC4)c3n1)C2=O | – | 13.9 µM (active)
CC[C@H](C)C(=O)O[C@H]1C[C@H](O)C=C2C=C[C@H](C)[C@H](CC[C@@H](O)C[C@@H](O)CC(=O)O)[C@H]21 | inactive | –
FC(F)(F)C(F)(F)C(F)(F)C(F)(F)C(F)(F)C(F)(F)I | inactive | –
